Laboratory results: the supplement of paper PMC6992640
Where a name gives a salt, the structure may show the parent alone. ± gives the standard deviation of the averaged measurements.

Tests used:
Experiment in all cases: cell viability (% of vehicle); higher = less cytotoxic
Conditions in all cases: 10 µM; 72 h
[1] = system: HCI01 (cells of a triple-negative basal-like breast cancer xenograft)
[2] = system: HCI03 (cells of an ER-positive luminal breast cancer xenograft)
[3] = system: HCI09 (cells of a triple-negative luminal androgen receptor type breast cancer xenograft)
[4] = system: HCI11 (cells of an ER-positive luminal breast cancer xenograft)
[5] = system: HCI13 (cells of an ER-positive luminal breast cancer xenograft)
[6] = system: HCI16 (cells of a triple-negative basal-like breast cancer xenograft)
[7] = system: UCD52 (cells of a triple-negative basal-like breast cancer xenograft)
[8] = system: WHIM2 (cells of a triple-negative basal-like breast cancer xenograft)
[9] = system: WHIM30 (cells of a triple-negative basal-like breast cancer xenograft)
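Also: PDX cells carrying CMV promoter-driven luciferase, viability read as total photon flux per second by IVIS imaging following D-luciferin, vehicle control 0.1% DMSO.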

| SMILES | cell viability [1] | cell viability [2] | cell viability [3] | cell viability [4] | cell viability [5] | cell viability [6] | cell viability [7] | cell viability [8] | cell viability [9] |
| --- | --- | --- | --- | --- | --- | --- | --- | --- | --- |
| CCC(C)n1ncn(-c2ccc(N3CCN(c4ccc(OCC5COC(Cn6cncn6)(c6ccc(Cl)cc6Cl)O5)cc4)CC3)cc2)c1=O (stereo unspecified) [Itraconazole] | 93.5 ± 38 | 81.2 | 56.7 ± 1.2 | 78.5 | 84.3 ± 4.1 | 129 | 68.6 ± 12 | 131 ± 17 | 94.7 ± 1.1 |
| Cc1c(NC(=O)c2cccnc2)c(=O)n(-c2ccccc2)n1C [Nifenazone] | 115 ± 12 | 95.9 | 116 ± 42 | 114 | 103 ± 10 | 122 | 96.7 ± 4.5 | 93.9 ± 16 | 128 ± 6 |
| CS(=O)(=O)OCCCCOS(C)(=O)=O [Busulfan] | 99.951 ± 0.028 | 115 | 117 ± 7.2 | 105 | 109 ± 4.9 | 108 | 81.4 ± 3.8 | 97.6 ± 4 | 143 ± 10 |
| COCCCCC(=NOCCN)c1ccc(C(F)(F)F)cc1.O=C(O)C=CC(=O)O [Fluvoxamine maleate] | 120 ± 4.3 | 111 | 90.71 ± 0.25 | 93 | 94.6 ± 7.2 | 67.7 | 84.9 ± 8.5 | 69.3 ± 19 | 107 ± 4.1 |
| Cl.NC(CO)C(=O)NNCc1ccc(O)c(O)c1O (stereo unspecified) [Benserazide HCl] | 95.9 ± 1.5 | 69.1 | 83.6 ± 6.1 | 44.9 | 79.2 ± 11 | 77.2 | 69.6 ± 8.5 | 96.3 ± 3.2 | 103 ± 4.4 |
| CCCCCOC(=O)Nc1nc(=O)n(C2OC(C)C(O)C2O)cc1F (stereo unspecified) [Capecitabine] | 142 ± 26 | 114 | 139 ± 24 | 124 | 165 ± 25 | 120 | 112 ± 4 | 108 ± 6.9 | 162 ± 33 |
| Cl.O=C(c1ccc(OCCN2CCCCC2)cc1)c1c(-c2ccc(O)cc2)sc2cc(O)ccc12 [Raloxifene HCl] | 163 ± 35 | 71.2 | 33.7 ± 1.3 | 116 | 50.8 ± 3 | 182 | 80.5 ± 3.9 | 44 ± 7.1 | 156.6 ± 1.1 |
| C[N+](C)(C)CC(O)CC(=O)[O-] [L-Carnitine inner salt] | 123 ± 44 | 119 | 99.8 ± 10 | 95.7 | 111.7 ± 1.1 | 114 | 103 ± 3.8 | 96.9 ± 13 | 103 ± 10 |
| Cc1ccc2c(Cl)cc(Cl)c(O)c2n1 [Chlorquinaldol] | 102 ± 27 | 109 | 31.6 ± 15 | 52.7 | 105 ± 17 | 105 | 69.6 ± 16 | 94.2 ± 31 | 94 ± 5.7 |
| Cc1cc(C(C)(C)C)cc(C)c1CC1=NCCN1.Cl [Xylometazoline HCl] | 74.9 ± 49 | 114 | 103 ± 40 | 89.9 | 136 ± 29 | 106 | 83.9 ± 1.7 | 110 ± 3.6 | 158 ± 12 |
| O=C(CCCN1CCC(O)(c2ccc(Cl)cc2)CC1)c1ccc(F)cc1 [Haloperidol] | 63.3 ± 37 | 102 | 86.1 ± 10 | 90 | 89.6 ± 9.9 | 117 | 61.6 ± 2.5 | 90.8 ± 36 | 121 ± 8.7 |
| CN(C)CCN(Cc1ccccc1)c1ccccn1.Cl [Tripelennamine HCl] | 89.8 ± 3.5 | 62.6 | 94.4 ± 2.5 | 80.6 | 89.3 ± 1.7 | 99.9 | 81.03 ± 0.58 | 111.1 ± 0.86 | 94.2 ± 7.7 |
| CCCC(CCC)C(=O)O [Valproic acid] | 102 ± 13 | 121 | 133 ± 28 | 103 | 143 ± 3.3 | 106 | 95.8 ± 6.9 | 95.6 ± 7.5 | 83.36 ± 0.16 |
| O=S(=O)([O-])Oc1ccc(C(c2ccc(OS(=O)(=O)[O-])cc2)c2ccccn2)cc1.[Na+].[Na+] [Sodium Picosulfate] | 103 ± 33 | 119 | 102 ± 6 | 86.7 | 116 ± 6.3 | 117 | 90.71 ± 0.14 | 91.2 ± 20 | 101 ± 5.3 |
| CCOc1nc2cccc(C(=O)O)c2n1Cc1ccc(-c2ccccc2-c2nn[nH]n2)cc1 [Candesartan] | 98 ± 5.4 | 122 | 93.6 ± 2.2 | 101 | 127.9 ± 1.2 | 109 | 82.15 ± 0.28 | 85.9 ± 7.9 | 112 ± 23 |
| Nc1nc(=O)c2ncn(CCC(CO)CO)c2[nH]1 [Penciclovir] | 115 ± 28 | 140 | 92.4 ± 6.6 | 95.3 | 84.4 ± 9.1 | 130 | 110 ± 5.5 | 123 ± 34 | 99.7 ± 8.5 |
| CC1(C)SC2C(NC(=O)C(N)c3ccccc3)C(=O)N2C1C(=O)[O-].[Na+] (stereo unspecified) [Ampicillin] | 101.47 ± 0.042 | 101 | 104 ± 9.8 | 84.6 | 86.7 ± 9.1 | 78.9 | 83.5 ± 3.9 | 77.9 ± 1.1 | 112 ± 20 |
| CC1Cc2ccccc2N1NC(=O)c1ccc(Cl)c(S(N)(=O)=O)c1 (stereo unspecified) [Indapamide] | 98 ± 9.9 | 100 | 94.6 ± 4.7 | 88.8 | 110 ± 14 | 128 | 80.2 ± 1.6 | 107 ± 18 | 105 ± 3.4 |
| O=NN(CCCl)C(=O)NC1CCCCC1 [Lomustine] | 94.4 ± 38 | 115 | 93.2 ± 13 | 95.2 | 83.2 ± 8.6 | 146 | 80.2 ± 12 | 91.3 ± 13 | 125 ± 10 |
